Source: PubChem BioAssay (Tox21)
Activity calls are given as the source filed them. The call rests on the fitted dose curve; in most records, active means well fitted curve in the direction sought with a large enough effect in the repeat runs; inconclusive means weak or mixed curves; inactive means flat fitted curve, though single readings scatter.

test: qHTS assay to test for compound auto fluorescence at 535 nm (green) in HepG2 cells (AID 720675); conditions: green autofluorescence 485/535 nm, 1 h; series mostly up to 91.3 µM
On the % scale 0 is the no-effect control and ±100 the full control effect.

Compound | fluorescence, % of fluorescein control | outcome
O=C(O)CCC(=O)Nc1ccc(S(=O)(=O)Nc2nccs2)cc1 | -0.003% [at 18.6 µM] (inactive) | 
C/C(=N\O)c1ccc(OCC(=O)N2CCCCC2)cc1 |  | inactive
Cc1ccc(Br)cc1 |  | inactive
C=CC(=O)OCCOCCOCC |  | inactive
CC(C)OCCO |  | inactive
CCOC(=O)CC |  | inactive
N#Cc1ccccc1C#N |  | inactive
CN(C)CCc1c[nH]c2ccc(C[C@H]3COC(=O)N3)cc12 |  | inactive
O=C(O)COc1ccc2ccccc2c1 |  | inactive
COC(=O)N/N=C/c1c[n+]([O-])c2ccccc2[n+]1[O-] |  | inactive
CCCCCCCCCCCCCCCC/C=C/C1CC(=O)OC1=O (configuration not stated) |  | inactive
COCc1nnc(-c2ccc[n+]([O-])c2)n1-c1c(Cl)c(Cl)cc2[nH]c(=O)c(=O)[nH]c12 |  | inactive
NS(=O)(=O)c1cc2c(cc1C(F)(F)F)NCNS2(=O)=O | -0.0771% [at 18.6 µM] (inactive) | 

test: qHTS assay to test for compound auto fluorescence at 460 nm (blue) in HEK293 cells (AID 720678); conditions: blue autofluorescence 405/460 nm; series mostly up to 91.3 µM
Method in brief: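 HEK293 cells (2,000 per well, medium with 10% dialyzed FBS) attached for 4-5 hr at 37C, then received compound and stood overnight at 37C, 5% CO2. Blue fluorescence was read at Ex/Em 405/460 nm and expressed relative to triamterene.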

Compound | outcome | fluorescence, % of triamterene
CC(=O)SCC(CC(=O)c1ccc(C)cc1)C(=O)O (configuration not stated) | inactive | 
CCCCCCC(=O)c1ccccc1 | inactive | 
CC(=O)c1ccc2ccc3ccccc3c2c1 | inactive | 
CC(=O)OCC(=O)[C@@]1(O)CC[C@H]2[C@@H]3CCC4=CC(=O)C=C[C@]4(C)[C@H]3[C@@H](O)C[C@@]21C | inactive | 
CCCCCCCCS(=O)(=O)O | inactive | 
COC(=O)c1c(C)cc(O)c(C)c1O | inactive | 
CCCCCCCCCCCCCCCC(=O)OC |  | 0.179% [at 18.6 µM] (inactive)
COc1cc(NS(=O)(=O)c2ccc(N)cc2)ncn1 |  | -0.148% [at 18.6 µM] (inactive)
O=S(=O)(O)c1cc(I)c(O)c2ncccc12 | inactive | 
C[C@H]1COc2c(C3(N)CC3)c(F)cc3c(=O)c(C(=O)O)cn1c23 | inactive | 
CC(C)(O)CCCC1=CCC(C=O)CC1 (configuration not stated) | inactive | 
C=CCN1CCc2nc(N)sc2CC1 | inactive | 
O=Cc1ccccc1S(=O)(=O)O | inactive | 
CC[C@@]1(c2ccccc2)NC(=O)N(C)C1=O | inactive | 
c1cc2ccc3ccc4ccc5cccc6c(c1)c2c3c4c56 |  | 1.23% [at 3.72 µM] (inactive)
CCN1CCN(C(=O)N[C@@H](C(=O)N[C@@H]2C(=O)N3[C@@H]2SC(C)(C)[C@H]3C(=O)O)c2ccccc2)C(=O)C1=O | inactive | 
O=C(O)Cc1c(Cl)ccc(Cl)c1Cl | inactive | 

Compound | outcome | fluorescence, % of triamterene
CC(C)(O)c1ccc(C(C)(C)O)cc1 | inactive | 
NC(=O)CC[C@@H](N)C(=O)O | inactive | 
CCCCCC(CC)OC(=O)CCCOc1ccc(Cl)cc1Cl (configuration not stated) | inactive | 
O=C(O)/C=C(\CC(=O)O)C(=O)O | inactive | 
O=C(O)CCC(=O)Nc1ccc(S(=O)(=O)Nc2nccs2)cc1 |  | 0.029% [at 18.6 µM] (inactive)
C/C(=N\O)c1ccc(OCC(=O)N2CCCCC2)cc1 | inactive | 
Cc1ccc(Br)cc1 | inactive | 
C=CC(=O)OCCOCCOCC | inactive | 
CC(C)OCCO | inactive | 
CCOC(=O)CC | inactive | 
N#Cc1ccccc1C#N | inactive | 
CN(C)CCc1c[nH]c2ccc(C[C@H]3COC(=O)N3)cc12 | inactive | 
O=C(O)COc1ccc2ccccc2c1 | inactive | 
COC(=O)N/N=C/c1c[n+]([O-])c2ccccc2[n+]1[O-] | inactive | 
CCCCCCCCCCCCCCCC/C=C/C1CC(=O)OC1=O (configuration not stated) | inactive | 
COCc1nnc(-c2ccc[n+]([O-])c2)n1-c1c(Cl)c(Cl)cc2[nH]c(=O)c(=O)[nH]c12 | inactive | 
NS(=O)(=O)c1cc2c(cc1C(F)(F)F)NCNS2(=O)=O |  | -0.352% [at 18.6 µM] (inactive)
